Compound activity: PubChem, National Center for Advancing Translational Sciences (NCATS)
This excerpt belongs to a sample that is enriched for hits.
Shiga toxin inh – A qHTS for Small Molecule Inhibitors of Shiga Toxin; 9.2% of 290,000 active; Vero cells, Shiga toxin protein synthesis inhibition reporter; inhibition, % at 38.7 µM; AID 2315, 2010; in the data active = inhibition mostly above about 28%, no sharp cut-off; inactive = mostly below about 43%; note: 0% is about no effect
VACV Venus inh – qHTS for Stage-Specific Inhibitors of Vaccinia Orthopoxvirus: Venus Reporter Primary qHTS. 0.46% of 330,000 active. Vaccinia virus Venus reporter expression, fluorescence. Potency, µM (doses to about 36.5 µM), for inactives: at the top dose activity change, negative = inhibition, hits mostly inhibitors; calls by dose curve; tested in A549 cells; note: potency is the fitted concentration of half-maximal effect; % is set by controls: 0 for no effect and ±100 for the full control effect; nearly all actives have a fitted effect of over 30% in size
Marburg entry inh – qHTS for inhibitors of binding or entry into cells for Marburg Virus | Potency, µM (top dose mostly 37.8 µM), for the others: at the top dose activity change, negative = inhibition, usual class: inhibitors | Marburg virus pseudotyped entry inhibition, cell reporter | 1.8% of 300,000 active | AID 540276, 2011; calls by dose curve; tested in HEK293 cells; note: potency is the fitted concentration of half-maximal effect; % is set by controls: 0 for no effect and ±100 for the full control effect
Cycloheximide cs – Cycloheximide Counterscreen for Small Molecule Inhibitors of Shiga Toxin. max response, %. cell reporter, cycloheximide protein synthesis inhibition counterscreen. 12% of 300,000 active; in the data active = max response mostly above about 13%, no sharp cut-off; inactive = mostly below about 14%; note: read at 38.3 µM for the half of the compounds with a filed dose; 0% is about no effect
VACV mCherry inh – qHTS for Stage-Specific Inhibitors of Vaccinia Orthopoxvirus: mCherry Reporter Primary qHTS; AID 720579, 2013; 0.63% of 310,000 active; Vaccinia virus mCherry reporter infection, fluorescence; Potency, µM (doses to about 36.5 µM), inactives show top-dose activity change, negative = inhibition, actives largely listed as inhibitors; calls by dose curve; tested in A549 cells; note: potency is the fitted concentration of half-maximal effect; % is set by controls: 0 for no effect and ±100 for the full control effect; nearly all actives have a fitted effect of over 35% in size
LASV entry inh – qHTS for Inhibitors of binding or entry into cells for Lassa Virus; Lassa virus pseudotype entry inhibition, cell reporter; Potency, µM (doses to about 37.9 µM), without a hit: at the highest dose activity change, negative = inhibition, usual class: inhibitors; 1.2% of 300,000 active; AID 540256, 2011; calls by dose curve; tested in HEK293 cells; note: potency is the fitted concentration of half-maximal effect; % is set by controls: 0 for no effect and ±100 for the full control effect; nearly all actives have a fitted effect of over 50% in size
The depositor's hits bear a star; [ ] = dose if it differs, or a comment.

Screening CCOC(=O)c1c(C)c(-c2ccccc2)n(CC(=O)Nc2cccc(F)c2)c1C returned VACV Venus inh 2%, Marburg entry inh inconclusive and VACV mCherry inh -3%.
For O=C(COc1ccccc1)N1CCc2ccccc21 the results were Shiga toxin inh 76*, VACV Venus inh -17%, Marburg entry inh -3%, Cycloheximide cs 31*, VACV mCherry inh -14% and LASV entry inh inconclusive.
For Cc1ccc(C(=O)N2Cc3ccccc3CC2C(=O)O)cc1 (centres undefined) the results were Shiga toxin inh -5, VACV Venus inh 4%, Marburg entry inh 4%, Cycloheximide cs -3, VACV mCherry inh inactive and LASV entry inh 4%.
For CCC/C(=N\NC(=O)c1cccc(C)c1)c1ccccc1 the results were Shiga toxin inh 59*, VACV Venus inh -7%, Marburg entry inh 0%, Cycloheximide cs 56*, VACV mCherry inh -12% and LASV entry inh inconclusive.
O=C(NC(Nc1ncc(S(=O)(=O)c2ccc([N+](=O)[O-])cc2)s1)(C(F)(F)F)C(F)(F)F)c1ccc(Cl)cc1 was read as Shiga toxin inh -11, VACV Venus inh inconclusive, Marburg entry inh 3.2µM*, Cycloheximide cs 8, VACV mCherry inh 18µM* and LASV entry inh inconclusive.
Screening O=C(CSc1nc(-c2ccc(Cl)cc2)cs1)Nc1cccc([N+](=O)[O-])c1 returned Shiga toxin inh 54*, VACV Venus inh -26%, Cycloheximide cs 38* and VACV mCherry inh -28%.
Screening O=C1SC(SCc2ccccc2)=N/C1=C\c1ccco1 returned Shiga toxin inh 48*, Marburg entry inh 16%, Cycloheximide cs 24 and LASV entry inh -4%.
For COc1ccc(C2CC(c3ccccc3)=NN2C(=O)c2ccc(F)cc2)cc1 (centres undefined) the results were Shiga toxin inh -2, VACV Venus inh -14%, Marburg entry inh 4%, Cycloheximide cs 11, VACV mCherry inh -1% and LASV entry inh -12%.
For O=C(Cc1ccccc1[N+](=O)[O-])NCc1ccc(Cl)cc1 the results were Shiga toxin inh 22, VACV Venus inh -5%, Marburg entry inh inconclusive, Cycloheximide cs 33*, VACV mCherry inh -3% and LASV entry inh inconclusive.
For Cc1ccc(OCc2nc(C#N)c(N3CCCCC3)o2)cc1 the results were Shiga toxin inh 14, VACV Venus inh 3%[7.34 µM], Marburg entry inh 3%[46.1 µM], Cycloheximide cs 18*, VACV mCherry inh -23%[7.34 µM] and LASV entry inh -10%.
For Cc1ccsc1/C=N/Nc1nc(=O)[nH]nc1C the results were Shiga toxin inh 112*, VACV Venus inh -13%, Marburg entry inh inconclusive, Cycloheximide cs 34*, VACV mCherry inh inconclusive and LASV entry inh 18µM*.
For COc1ccc(NC(=O)Cn2c(=O)n(CCc3ccccc3)c(=O)c3ccccc32)cc1 the results were VACV Venus inh -15%, Marburg entry inh -2%[46.1 µM], VACV mCherry inh inactive and LASV entry inh 4%[46.1 µM].
Screening COC(=O)c1ccc(NC(=O)c2cccc(C)c2[N+](=O)[O-])cc1 returned Shiga toxin inh 49, VACV Venus inh -7%, Cycloheximide cs 22* and VACV mCherry inh inactive.
For CCN(CC)C(=O)c1cc(-c2ccccc2OC)on1 the results were Shiga toxin inh 54*, VACV Venus inh -2%, Marburg entry inh inconclusive, Cycloheximide cs 37*, VACV mCherry inh -12% and LASV entry inh 0%.
Screening COc1cccc(-c2ccc(SCC(=O)N3CCOCC3)nn2)c1 returned Shiga toxin inh 22, VACV Venus inh -4%, Marburg entry inh 10%[46.1 µM], Cycloheximide cs 2 and VACV mCherry inh -17%.
`Cc1nc(NC(=O)c2ccco2)sc1-c1csc(Nc2ccc(Cl)cc2)n1` gave Shiga toxin inh -4, VACV Venus inh inconclusive, Cycloheximide cs 1 and VACV mCherry inh 7.9µM*.
Cc1c(C(=O)Nc2ccncc2)oc2ccccc12 was read as Shiga toxin inh 52, Marburg entry inh -4%, Cycloheximide cs 35* and LASV entry inh -1%.
C#CCN1CCc2onc(-c3ccccc3OC)c2C1=O was read as VACV Venus inh 0% and VACV mCherry inh 56%.
